# mIDH1 inhibitor – blocks human mutant IDH1 R132H enzyme; O75874; IDH1-R132H enzyme, NADPH consumption, diaphorase/resazurin fluorescence; Potency, µM (series often up to 76.6 µM), hits mostly inhibitors; 390,000 tested, 0.093% active; AID 602179; also: nearly all actives have a fitted effect of over 65% in size
#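 IDH1-R132H (0.5 ug/mL) preincubated 30 min with compound, then NADPH (0.016 mM) and alpha-KG (2 mM) added; 80 min at RT, pH 7.5. Remaining NADPH coupled via diaphorase/resazurin to fluorescence (540/590 nm); concentration-response curves normalized to no-enzyme control.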
# TrxR1 substrate – is turned over as a substrate by rat TrxR1 | O89049 | purified TrxR1 substrate turnover, NADPH consumption readout | Potency, µM (doses to about 114 µM) | 390,000 tested, 0.01% active; also: nearly all actives have a fitted effect of over 50% in size
#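 Rat TrxR1, dispensed at 90 nM, was prereduced with 400 uM NADPH (final) for 5 min at ~22 deg C, then incubated with compound 15 min before 400 uM selenite. A first-read NADPH fluorescence drop versus no-compound background flagged substrates.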
# GLS inhibitor – glutaminase GLS (human) inhibition; O94925; GLS enzymatic activity, qHTS titration; Potency, µM (top dose mostly 45.5 µM), usual class: inhibitors; 410,000 tested, 0.21% active; AID 624170
# Target sequence (O94925 whole entry, looked up): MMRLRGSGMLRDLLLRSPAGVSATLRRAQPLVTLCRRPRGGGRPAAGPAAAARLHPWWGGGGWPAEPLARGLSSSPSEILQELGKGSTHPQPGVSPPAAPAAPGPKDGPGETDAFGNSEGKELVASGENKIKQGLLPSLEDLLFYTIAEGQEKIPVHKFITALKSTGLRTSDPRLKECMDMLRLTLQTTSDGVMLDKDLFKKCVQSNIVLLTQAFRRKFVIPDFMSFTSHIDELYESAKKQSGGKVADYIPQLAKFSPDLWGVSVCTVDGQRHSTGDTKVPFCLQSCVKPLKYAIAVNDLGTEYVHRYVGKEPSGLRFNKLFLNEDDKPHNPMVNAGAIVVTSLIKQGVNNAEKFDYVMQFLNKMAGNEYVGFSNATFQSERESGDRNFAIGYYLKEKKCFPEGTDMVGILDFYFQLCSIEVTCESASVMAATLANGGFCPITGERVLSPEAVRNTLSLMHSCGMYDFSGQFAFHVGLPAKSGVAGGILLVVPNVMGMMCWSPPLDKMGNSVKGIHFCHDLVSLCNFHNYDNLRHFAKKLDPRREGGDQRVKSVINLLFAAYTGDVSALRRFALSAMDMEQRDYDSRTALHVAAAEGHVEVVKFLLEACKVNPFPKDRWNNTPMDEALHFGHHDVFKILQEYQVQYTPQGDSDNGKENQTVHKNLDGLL
#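 hKGA in 45 mM KH2PO4 (pH 8.2), 0.02% Tween-20 with compound, then 1mM L-Glutamine (stock as added) plus glutamate oxidase/HRP/Amplex red coupling mix. Fluorescence read initially and after 30 min at RT; signal change reflects glutamate formation.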
# LDHA block – blocks human lactate dehydrogenase A; AID 1347041; 480,000 tested, 0.15% active; purified LDHA, NADH/diaphorase-resazurin fluorescence; hits give low values; activity change, % (values are at about 110 or 230 µM); in the data active = activity change below about -30%; inconclusive = mostly about -25% to -30%
#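 Human LDH5 at 2 nM final in Tris HCl pH 7.4 with 0.06 mM NADH and 0.2 mM pyruvate, reacted 5 minutes at room temperature. Remaining NADH coupled via diaphorase/resazurin; resorufin fluorescence read at 0 and 20 minutes, normalized to enzyme-free and DMSO wells.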
# TrxR1 inh – rat TrxR1 inhibition | recombinant rTrxR1, NADPH fluorescence consumption, selenite substrate | Potency, µM (top dose mostly 114 µM), usual class: inhibitors | 390,000 tested, 1% active | AID 588453; also: nearly all actives have a fitted effect of over 65% in size
#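 Rat TrxR1 (90 nM in the dispensed reagent) was pre-reduced with 400 uM NADPH for 5 min at room temperature, then incubated with compound for 15 min. After 400 uM selenite was added, NADPH fluorescence (Ex 340/Em 450 nm) was followed for 8 min.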
# PKM2 activator – increases activity of human pyruvate kinase M2 | purified PKM2, Kinase-Glo ATP luminescence, activation; response scale: 0% is enzyme alone, no compound | P14618 | 260,000 tested, 0.34% active | Potency, µM (titrated, usually from 57.5 µM), most hits filed as activators; also: nearly all actives have a fitted effect of over 55% in size
#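 Purified hPK-M2 (>95% pure) converted ADP (0.1 mM final) to ATP with 0.5 mM PEP in 50 mM imidazole pH7.2, KCl, MgCl2, Tween 20, BSA; 1 h at room temperature. ATP detected by Kinase-Glo luminescence.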
# Numbers stand for hits; . = inactive; ? = inconclusive; / = no result given; ! = not confirmed by another sample; [ ] = another dose, or the depositor's remark. Rows were chosen to be rich in hits. Some 1.4% of all compounds tested hit in one or more screens of this group. Unless noted, calls follow the shape of the dose curve; as a rule, active = well fitted curve in the direction sought with a large enough effect; inconclusive = small, poorly fitted or top-dose-only effect, or another doubt; inactive = no such curve, though single readings can be large; an effect the other way counts as inactive or inconclusive.
SMILES,mIDH1 inhibitor,TrxR1 substrate,GLS inhibitor,LDHA block,TrxR1 inh,PKM2 activator
COC(=O)Cc1c(C)nc2nc(NCc3cc(F)cc(F)c3)[nH]n2c1=O,/,/,/,.,/,/
CCOc1ccc(C2NC(=O)NC(CN3CCN(C(=O)OC(C)(C)C)CC3)=C2C(=O)OC)cc1 (stereo not given),/,/,/,.,/,/
Nc1ccc(/C=C2\C=Cc3ccccc32)cc1,/,.,/,.,.[0.0914 µM],/
CC(=O)CCc1oc2ccc(NC(C)=O)cc2c1-c1ccc(C)o1,.,.,.,.,20µM,10µM
O=C1/C(=C\c2ccco2)CCC/C1=C\c1ccco1,.,.,.,.,2.24µM,.
CC(=O)c1c(C)[nH]c(C(=O)C(C)Sc2ccccc2Br)c1C (stereo not given),/,/,/,.,/,/
O=C(N/N=C/c1ccncc1)c1ccccc1[N+](=O)[O-],.,.,.,.,.,.
Cc1ccc(NC(=O)CN(C)Cc2c(O)ccc3ccccc23)cc1,.,.,.,.,14.1µM,.
COc1cc(N(C)C)ccc1C=c1c2ccccc2n2c1cc(-c1ccccc1)[n+]2C,.,.[11.4 µM],?,.,.[11.4 µM],/
Oc1ccc(/C=N/Nc2ccnc3cc(Cl)ccc23)c(O)c1O,.,.,12.6µM,.,.,.
CC1(C)C(/C=C/C=C/C=C/C=C2\N(CCCCS(=O)(=O)O)c3ccc4ccccc4c3C2(C)C)=[N+](CCCCS(=O)(=O)[O-])c2ccc3ccccc3c21,?,.,6.31µM,.,3.55µM,/
O=C1c2ccccc2C(=O)N1c1nccs1,.,.,.,.,.[2.29 µM],/
COc1ccc(-n2c(C)nnc2SCc2nc(-c3ccccc3C)no2)cc1,/,/,/,.,/,/
C[C@@H]1CN([C@@H](C)CO)C(=O)CCCn2cc(nn2)CO[C@H]1CN(C)S(=O)(=O)c1cccc(F)c1,.,/,.,.,/,/
O=C(O)c1ccc(-c2ccc(Br)cc2)s1,/,/,/,.,/,/
O=C(/C=C/c1cccnc1)/C=C/c1cccnc1,.,.,.,.,18µM,.
CCCCCOC(=O)c1[nH]c2c(c1C)C(=O)CC(c1ccco1)C2 (stereo not given),.,.,.,.,.,15.8µM
O=C(Nc1cccc(S(=O)(=O)NC2=NCCCCC2)c1)c1cc(-c2ccco2)nc2ccccc12,.,.,.,.,50.1µM,.
CN(C)CCCNC(=O)C1CCNCC1,.,.,.,.,71µM,.
Cc1ccc(NC(=O)c2cc(N3C(=O)CCC3=O)ccc2N2CCOCC2)cc1,.,.,.,.,.,.
CCOc1ccccc1NC(=O)Cc1nc(-c2cccs2)oc1C,/,/,/,.,/,/
O=Cc1cccc(OC(=O)/C=C/c2ccco2)c1,.,.,10µM,.,31.6µM,.
CCCC(=O)N(C1CC(C)C(C#N)(C#N)C1(C#N)C#N)N(C)C (stereo not given),.,.,.,.,2.5µM,?
CC(=O)N/C(=C/c1ccccc1)c1sc2ccccc2[n+]1CCCCI,/,.,/,.,45µM,/
COc1ccc(NC(=O)CCNC(=O)C2CCN(S(=O)(=O)c3ccc(F)cc3)CC2)cc1OC,.,.,.,.,.,4.5µM
SMILES,mIDH1 inhibitor,TrxR1 substrate,GLS inhibitor,LDHA block,TrxR1 inh,PKM2 activator
Cc1cc(/C=C(/C#N)c2nc3ccccc3[nH]2)c(C)n1-c1ccccc1C(=O)O,.,.,.,.,.,.
COc1cccc(CNC(=O)N2CCN(S(=O)(=O)c3ccc(Cl)cc3)CC2)c1,.,.,.,.,.,14µM
CCCCn1nnc(NC(=S)NC(=O)c2ccc(OCC)c([N+](=O)[O-])c2)n1,.,.,.,.,79.4µM,.
COc1ccc(/C=C2\Oc3cc(OS(=O)(=O)c4ccccc4)ccc3C2=O)cc1,/,/,/,.,/,/
Cn1c(=O)c2c(nc(NCCCN3CCOCC3)n2Cc2ccccc2Cl)n(C)c1=O,/,/,/,.,/,/
O=C(O)COc1ccc2c(c1)O/C(=C\c1ccco1)C2=O,.,.,10µM,.,44.7µM,/
COc1ccc(NC(=O)CN(C)CC(=O)Nc2ccccc2SC)cc1,.,.,.,-34.5,.,.
Cc1ccc(NC(=O)CS(=O)CC(=O)Nc2ccc(N3CCOCC3)cc2)cc1Cl (stereo not given),.,.,.,-31,.,.
Oc1ccc(/C=N/Nc2ccnc3cc(Cl)ccc23)cc1O,.,.,.,.,.,.
CCOC(=O)c1c[nH]c(=S)n(-c2ccccc2)c1=O,.,.,.,.,.,/
Cc1cccc(NC(=O)CSc2nnc(-c3ccco3)c(-c3ccco3)n2)c1,.,.,.,.,8.91µM,.
Cc1nn(CC(=O)Nc2ccc(NC(=O)CC(C)C)cc2)c(=O)c2ccccc12,/,/,/,.,/,/
Cc1nc2cc(NC(=O)COc3cc(C(C)C)ccc3C)ccc2o1,/,/,/,.,/,/
O=C1NN(c2ccccc2)C(=O)/C1=C\c1ccccc1OCC(=O)N1CCOCC1,.,.,.,.,.,10µM
CCOC(=O)CCCNc1ccc([N+](=O)[O-])cc1[N+](=O)[O-],.,.,.,.,.,.
O=C(CSc1cnc2ccccc2n1)OCc1cccc2ccccc12,/,/,/,.,/,/
O=C(Nc1ccccc1)C1CCCN1c1ncnc2ccccc12 (stereo not given),/,/,/,.,/,/
CCN1CCOC(=O)C1CC(=O)Nc1ccc(C)c(Cl)c1 (stereo not given),.,.[11.4 µM],.,.,?,/
O=C(CC1(O)C(=O)N(CN2CCOCC2)c2ccccc21)c1ccc(F)cc1 (stereo not given),/,/,/,.,/,/
Cc1cc(C)c(S(=O)(=O)ON2C(=O)c3ccccc3C2=O)cc1C,.,.,.,.,3.5µM,.
COc1cc(OC)c(NS(=O)(=O)c2cc(C(=O)N3CCCCC3)ccc2C)cc1Cl,/,/,/,.,/,/
COc1cccc(OCc2cc(C3Nc4ccccc4C(=O)N3Cc3ccco3)ccc2OC)c1 (stereo not given),.,.,.,.,?,7.94µM
O=C(NC(=S)Nc1cccc2cc(O)ccc12)c1ccco1,.,.,.,.,79.4µM,.
COc1cc(/C=N/NC(=O)Cn2cnc3ccccc3c2=O)ccc1O,.,.,20µM,.,.,.
CCc1nnc(NC(=O)c2nc(S(=O)(=O)Cc3cccc(C)c3)ncc2Cl)s1,.,.,.,.,39.8µM,.[0.46 µM]
Cc1ccc(Cc2cc(C)ncc2C)c(C)c1,/,/,/,.,/,/
Cc1ccc(C)c(-c2cc(C)ncc2C)c1,/,/,/,-30.5,/,/
CC1(C)Cc2c(sc3c2c(=N)n(Cc2ccco2)c(=O)n3Cc2ccccc2)CO1,.,.,.,.,.,?
CN1C(=O)CC(c2ccco2)Sc2ccccc21 (stereo not given),.,.,.,.,56.2µM,.
Cc1ccccc1N1C(N)=C(C#N)C(c2ccsc2)C2=C1CC(C)(C)CC2=O (stereo not given),/,/,/,.,/,/

# High-throughput results from PubChem.
